{
  "source": "PubChem BioAssay (Tox21)",
  "note": "Unmarked numbers belong to inactive results. The call rests on the fitted dose curve; in most records, active means well fitted activation curve with a large enough effect in the repeat runs; inconclusive means weak or mixed curves; inactive means flat fitted curve, though single readings scatter. On the % scale 0 is the no-effect control and ±100 the full control effect.",
  "data": [
    {"target": "KiSS-1 receptor (Homo sapiens) (UniProt Q969F8)", "sequence (Q969F8 whole entry, looked up)": "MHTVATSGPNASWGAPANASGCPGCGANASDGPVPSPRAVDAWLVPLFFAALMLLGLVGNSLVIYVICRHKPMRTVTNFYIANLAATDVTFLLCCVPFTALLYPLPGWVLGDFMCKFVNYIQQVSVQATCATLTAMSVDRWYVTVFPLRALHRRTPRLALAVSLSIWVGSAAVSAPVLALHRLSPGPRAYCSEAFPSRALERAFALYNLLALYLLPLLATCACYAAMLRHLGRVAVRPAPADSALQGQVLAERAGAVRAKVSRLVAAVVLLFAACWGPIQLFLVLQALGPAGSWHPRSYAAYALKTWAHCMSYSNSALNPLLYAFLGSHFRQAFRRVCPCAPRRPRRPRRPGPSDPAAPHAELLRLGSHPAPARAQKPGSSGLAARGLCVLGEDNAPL", "test": "Human kisspeptin (KISS1R) small molecule agonists, calcium flux assay in KISS1R-HEK293 cells (AID 1920064)", "settings": "KISS1R-HEK293, calcium flux fluorescence, agonist; series mostly up to 76.8 µM; activation: at the top concentration", "description": "National Center for Advancing Translational Sciences [NCATS]\nDivision of Preclinical Innovation [DPI]\nU.S. Environmental Protection Agency [EPA]\nNational Institutes of Environmental Health Sciences [NIEHS]\nNational Toxicology Program [NTP]\nU.S. Food and Drug Administration [FDA]\nKisspeptin and its receptor KISS1R play key roles in mammalian reproduction due to their involvement in the onset of puberty and control of the hypothalamic-pituitary-gonadal axis such as regulates GnRH release from the hypothalamus. The kisspeptin/KISS1R system also plays a direct role in peripheral organs (including the ovary, testis, uterus, and placenta) and is implicated in reproductive diseases such as miscarriage and polycystic ovary syndrome (PCOS). Abnormal KISS1R activity is associated with abnormal puberty, infertility, endometriosis, and hormone-dependent tumors. The KISS1 receptor (KISS1R, also called GPR54), a G-protein-coupled receptor (GPCR), acts (through phospholipase C) to increase intracellular inositol trisphosphate and then release intracellular calcium stores. Cell-based KISS1R-HEK293 assay is using HEK293 cells that have been genetically engineered to express the human KISS1R, which activity can be measured by calcium signaling. A compound/drug can activate (agonist) KISS1R that can be monitored by levels of intracellular calcium.\nKISS1R-HEK293 cells developed by Codex Corp contain human KISS1R gene, which was stably integrated into HEK 293 cells. The compound activation can be detected by fluorescence intensity via calcium flux assay. This cell line has been used to screen the Tox21 10K compound library to identify agonists of KISS1R.\nKISS1R-Hek293 cells were dispensed at 1500 cells/4uL/well in 1536-well black wall/clear bottom plates using a multidrop dispenser. After the assay plates were incubated at a 37 C/5% CO2 incubator for 18 hours, 4 microL of Calcium Dye Solution was added to each well. The plates were incubated at 37 C for 1 hour. And then 23 nL of compounds dissolved in DMSO, positive controls, or DMSO only was transferred to the assay plate by a pin tool station. The fluorescence intensity in the plates was measured using FDSS 7000EX kinetic plate reader with a filter set of Ex/Em=480/540 for 3 min at 1 sec intervals. Each test compound was measured at 15 concentrations and in triplicates.", "values": [
      {"smiles": "CCN(CC)C(=O)Nc1ccc(OCC(O)CNC(C)(C)C)c(C(C)=O)c1", "note": "(stereo not given)", "activation": "-1% [at 35.3 µM]"},
      {"smiles": "O=C1c2ccccc2C(=O)C1c1ccccc1", "activation": "-1.47% [at 35.3 µM]"},
      {"smiles": "CCN(CC)CCc1nc(-c2ccccc2)no1", "activation": "0.342% [at 35.3 µM]"},
      {"smiles": "CCCCOC(=O)[C@@H](C)Oc1ccc(Oc2ccc(C(F)(F)F)cn2)cc1", "activation": "2.34%"},
      {"smiles": "CCc1cccc(C)c1", "activation": "-7.03%"},
      {"smiles": "CN1CCN(C2=Nc3cc(F)ccc3Cc3ccccc32)CC1", "activation": "-0.217% [at 35.3 µM]"},
      {"smiles": "CCCCOc1ccc(C(=O)CCN2CCCCC2)cc1", "activation": "4.84% [at 35.3 µM]"},
      {"smiles": "O=c1[nH]c(=O)n([C@H]2O[C@H](CO)[C@@H](O)[C@@H]2O)cc1/C=C\\Br", "activation": "0.347% [at 35.3 µM]"},
      {"smiles": "O=C1c2cccc(O)c2C(=O)c2c(O)cc(CO)cc21", "activation": "5.66%"},
      {"smiles": "CS(=O)(=O)c1ccc(-c2cn3ccccc3n2)cc1", "activation": "-0.366% [at 35.3 µM]"},
      {"smiles": "O=C(NS(=O)(=O)/C=C/c1ccccc1)c1ccc(F)cc1Cl", "activation": "1.97%"},
      {"smiles": "C[C@@]12C(=O)OC(=O)[C@]1(C)C1CCC2O1", "activation": "-0.63% [at 35.3 µM]"},
      {"smiles": "COc1cccc(O)c1", "activation": "-3.58%"},
      {"smiles": "CC(C)Cc1nccs1", "activation": "0.424%"},
      {"smiles": "NS(=O)(=O)c1cc(C2(O)NC(=O)c3ccccc32)ccc1Cl", "note": "(stereo not given)", "activation": "-1.18% [at 35.3 µM]"},
      {"smiles": "Cc1cc(-n2nc3ccc(Cl)cc3n2)c(O)c(C(C)(C)C)c1", "activation": "-0.239% [at 35.3 µM]"},
      {"smiles": "COCCOC(=O)C1=C(C)NC(C)=C(C(=O)OC/C=C/c2ccccc2)C1c1cccc([N+](=O)[O-])c1", "note": "(stereo not given)", "activation": "0.0805% [at 35.3 µM]"},
      {"smiles": "S=c1[nH][nH]c(=S)s1", "activation": "-1.28%"},
      {"smiles": "CNC(=O)c1cc(Oc2ccc(NC(=O)Nc3ccc(Cl)c(C(F)(F)F)c3)cc2)ccn1", "activation": "-0.824% [at 35.3 µM]"},
      {"smiles": "COc1ccc(OC)c(OC)c1", "activation": "0.0911%"},
      {"smiles": "Nc1cc(C(=O)O)ccc1Cl", "activation": "1.74%"},
      {"smiles": "CCc1cc(S(=O)(=O)O)c2cc(C(C)C)cccc1-2", "activation": "0.607% [at 35.3 µM]"},
      {"smiles": "CCNC(=O)C1CC(C)CCC1C(C)C", "note": "(stereo not given)", "activation": "22.6%"},
      {"smiles": "O=C1c2ccccc2C(=O)C1c1nc2ccccc2c(Br)c1O", "activation": "-0.891%"},
      {"smiles": "COc1ccc(-c2cc(C(F)F)nn2-c2ccc(S(N)(=O)=O)cc2)cc1F", "activation": "2.36% [at 35.3 µM]"},
      {"smiles": "COc1cc2c(cc1OC)CN(C(=O)[C@H](C)N[C@@H](CCc1ccccc1)C(=O)O)[C@H](C(=O)O)C2", "activation": "-0.523% [at 35.3 µM]"},
      {"smiles": "Nc1ccc(C(=O)O)c(O)c1", "activation": "0.312% [at 35.3 µM]"},
      {"smiles": "Clc1nc(C(Cl)(Cl)Cl)c(Cl)c(Cl)c1Cl", "activation": "0.101%"},
      {"smiles": "COC(=O)CCc1ccc(OCC(O)CNC(C)C)cc1", "note": "(stereo not given)", "activation": "0.151% [at 35.3 µM]"},
      {"smiles": "FC(F)(F)C(F)(F)C(F)(F)C(F)(F)C(F)(F)C(F)(F)C(F)(F)C(F)(F)Br", "activation": "0.255% [at 35.3 µM]"},
      {"smiles": "C=COCC1CCC(CO)CC1", "note": "(stereo not given)", "activation": "0.145%"},
      {"smiles": "CCc1cccc(C)c1N(C(=O)C(=O)O)C(C)COC", "note": "(stereo not given)", "activation": "2.27%"},
      {"smiles": "CCCC1CCC(=O)O1", "note": "(stereo not given)", "activation": "0.517%"},
      {"smiles": "CCCN1C[C@H](CSC)C[C@@H]2c3cccc4[nH]cc(c34)C[C@H]21", "activation": "4.22% [at 35.3 µM]"},
      {"smiles": "CCOC(=O)C(O)c1ccccc1", "note": "(stereo not given)", "activation": "1.92% [at 35.3 µM]"},
      {"smiles": "CC1CC(C)C(=O)C1=O", "note": "(stereo not given)", "activation": "-4.17%"},
      {"smiles": "C/C(=C(\\CCOP(=O)(O)O)SC(=O)c1ccccc1)N(C=O)Cc1cnc(C)nc1N", "activation": "-0.956% [at 6.97 µM]"},
      {"smiles": "N#Cc1cscn1", "activation": "-0.109%"},
      {"smiles": "Cc1c(NC(C)C)c(=O)n(-c2ccccc2)n1C", "activation": "1.67% [at 35.3 µM]"},
      {"smiles": "CCCCCCCCC=O", "activation": "-1.2%"}
    ]}
  ]
}
